Results: PubChem BioAssay AID1159580 (chemical genetic matrix, 2015)
In all, about 5,500 compounds went through this assay and about 2,000 (36%) were called active. Inconclusive results (about 18%) are left out. Cut-off read from the data, not from the text of the source: active = normalized growth mostly below about 0.91 (no sharp cut-off); inconclusive = no clear call, values can overlap the other calls; inactive = mostly above about 0.92. Some of the results follow.

Assay: chemical genetic growth profiling, strain panel (AID 1159580);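 note: tested at 20 µM; growth read once vehicle control cultures reached saturation at 30 °C; 1 = growth at the plate median or of vehicle wells; lower values mean less growth of the strain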
Conditions: growth OD

Measured: normalized growth

OC(c1cc(C(F)(F)F)nc2c(C(F)(F)F)cccc12)C1CCCCN1 (stereo not drawn)
inactive: S. cerevisiae deletion strains, locus YJR066W, strain TOR1, active compounds read low 0.936 | S. cerevisiae deletion strains, locus YJR075W, strain HOC1, active compounds read low 0.978 | S. cerevisiae deletion strains, locus YKL009W, strain mrt4, active compounds read low 0.987 | S. cerevisiae deletion strains, locus YKL068W, active compounds read low 0.99 | S. cerevisiae deletion strains, locus YKL085W, strain MDH1 (second series), active compounds read low 0.989 | S. cerevisiae deletion strains, locus YKL085W, strain MDH1, active compounds read low 0.989 | S. cerevisiae deletion strains, locus YKL160W, strain elf1, active compounds read low 0.99 | S. cerevisiae deletion strains, locus YKL190W, strain CNB1, active compounds read low 0.99 | S. cerevisiae deletion strains, locus YKR001C, strain vps1, active compounds read low 1 | S. cerevisiae deletion strains, locus YKR026C, strain gcn3, active compounds read low 1.01 | S. cerevisiae deletion strains, locus YKR091W, strain srl3, active compounds read low 1 | S. cerevisiae deletion strains, locus YLL001W, strain dnm1, active compounds read low 1 | S. cerevisiae deletion strains, locus YLL026W, active compounds read low 1.01 | S. cerevisiae deletion strains, locus YLL041C, strain sdh2, active compounds read low 1.02 | S. cerevisiae deletion strains, locus YLR027C, strain aat2, active compounds read low 0.996 | S. cerevisiae deletion strains, locus YLR039C, strain RIC1, active compounds read low 1.12 | S. cerevisiae deletion strains, locus YLR058C, strain SHM2, active compounds read low 0.991 | S. cerevisiae deletion strains, locus YLR102C, strain apc9, active compounds read low 0.991 | S. cerevisiae deletion strains, locus YLR113W, strain HOG1, active compounds read low 0.93 | S. cerevisiae deletion strains, locus YLR221C, strain rsa3, active compounds read low 1.02 | S. cerevisiae deletion strains, locus YLR258W, strain gsy2, active compounds read low 1.01 | S. cerevisiae deletion strains, locus YLR262C, strain YPT6 (second series), active compounds read low 1.11 | S. cerevisiae deletion strains, locus YLR262C, strain YPT6, active compounds read low 1.15 | S. cerevisiae deletion strains, locus YLR268W, strain sec22, active compounds read low 0.975 | S. cerevisiae deletion strains, locus YLR320W, strain mms22, active compounds read low 1.01 | S. cerevisiae deletion strains, locus YLR330W, strain CHS5, active compounds read low 0.992 | S. cerevisiae deletion strains, locus YLR342W, strain FKS1 (second series), active compounds read low 0.962 | S. cerevisiae deletion strains, locus YLR342W, strain FKS1, active compounds read low 1.01 | S. cerevisiae deletion strains, locus YLR357W, strain rsc2, active compounds read low 1.09 | S. cerevisiae deletion strains, locus YLR370C, strain arc18, active compounds read low 1 | S. cerevisiae deletion strains, locus YLR371W, strain rom2, active compounds read low 0.988 | S. cerevisiae deletion strains, locus YLR384C, strain iki3, active compounds read low 1.01 | S. cerevisiae deletion strains, locus YLR418C, strain cdc73, active compounds read low 0.931 | S. cerevisiae deletion strains, locus YML016C, strain PPZ1, active compounds read low 0.989 | S. cerevisiae deletion strains, locus YML032C, strain rad52, active compounds read low 0.978 | S. cerevisiae deletion strains, locus YML120C, strain ndi1, active compounds read low 1 | S. cerevisiae deletion strains, locus YML124C, strain tub3, active compounds read low 0.99 | S. cerevisiae deletion strains, locus YMR058W, strain fet3, active compounds read low 0.997 | S. cerevisiae deletion strains, locus YMR078C, strain ctf18, active compounds read low 0.994 | S. cerevisiae deletion strains, locus YMR125W, strain sto1, active compounds read low 1 | S. cerevisiae deletion strains, locus YMR129W, active compounds read low 0.997 | S. cerevisiae deletion strains, locus YMR205C, strain PFK2, active compounds read low 1.01 | S. cerevisiae deletion strains, locus YMR223W, strain ubp8, active compounds read low 0.973 | S. cerevisiae deletion strains, locus YMR231W, strain pep5, active compounds read low 1.01 | S. cerevisiae deletion strains, locus YMR307W, strain GAS1, active compounds read low 0.869 | S. cerevisiae deletion strains, locus YNL067W, strain RPL9B, active compounds read low 0.981 | S. cerevisiae deletion strains, locus YNL071W, strain lat1, active compounds read low 1.02 | S. cerevisiae deletion strains, locus YNL183C, strain NPR1, active compounds read low 0.93 | S. cerevisiae deletion strains, locus YNL209W, strain ssb2, active compounds read low 0.996 | S. cerevisiae deletion strains, locus YNL233W, strain BNI4, active compounds read low 0.959 | S. cerevisiae deletion strains, locus YNL248C, strain rpa49, active compounds read low 0.999 | S. cerevisiae deletion strains, locus YNL250W, strain rad50, active compounds read low 0.986 | S. cerevisiae deletion strains, locus YNL271C, strain bni1, active compounds read low 0.985 | S. cerevisiae deletion strains, locus YNL298W, strain CLA4, active compounds read low 0.995 | S. cerevisiae deletion strains, locus YNL307C, strain MCK1, active compounds read low 0.992 | S. cerevisiae deletion strains, locus YNL322C, strain KRE1 (second series), active compounds read low 0.988 | S. cerevisiae deletion strains, locus YNL322C, strain KRE1, active compounds read low 0.987 | S. cerevisiae deletion strains, locus YNR049C, strain mso1, active compounds read low 1.01 | S. cerevisiae deletion strains, locus YNR052C, strain pop2, active compounds read low 0.99 | S. cerevisiae deletion strains, locus YOL006C, strain TOP1, active compounds read low 0.993 | S. cerevisiae deletion strains, locus YOL012C, strain htz1 0.986 | S. cerevisiae deletion strains, locus YOL147C, strain pex11, active compounds read low 1.01 | S. cerevisiae deletion strains, locus YOR001W, strain rrp6, active compounds read low 0.999 | S. cerevisiae deletion strains, locus YOR061W, strain CKA2, active compounds read low 0.991 | S. cerevisiae deletion strains, locus YOR069W, strain VPS5, active compounds read low 0.997 | S. cerevisiae deletion strains, locus YOR070C, strain gyp1, active compounds read low 1.01 | S. cerevisiae deletion strains, locus YOR080W, strain dia2, active compounds read low 1.02 | S. cerevisiae deletion strains, locus YOR083W, strain WHI5, active compounds read low 1.03 | S. cerevisiae deletion strains, locus YOR106W, strain vam3, active compounds read low 1.02 | S. cerevisiae deletion strains, locus YOR136W, strain idh2, active compounds read low 0.988 | S. cerevisiae deletion strains, locus YOR144C, strain elg1, active compounds read low 0.991 | S. cerevisiae deletion strains, locus YOR184W, strain ser1, active compounds read low 0.997 | S. cerevisiae deletion strains, locus YOR231W, strain MKK1, active compounds read low 0.959 | S. cerevisiae deletion strains, locus YOR265W, strain rbl2, active compounds read low 1 | S. cerevisiae deletion strains, locus YOR270C, strain vph1, active compounds read low 1.04 | S. cerevisiae deletion strains, locus YOR290C, strain snf2, active compounds read low 0.991 | S. cerevisiae deletion strains, locus YOR316C, strain cot1, active compounds read low 0.994 | S. cerevisiae deletion strains, locus YPL051W, strain arl3, active compounds read low 1.01 | S. cerevisiae deletion strains, locus YPL078C, strain atp4, active compounds read low 1 | S. cerevisiae deletion strains, locus YPL106C, strain sse1, active compounds read low 0.999 | S. cerevisiae deletion strains, locus YPL240C, strain hsp82, active compounds read low 1 | S. cerevisiae deletion strains, locus YPL256C, strain CLN2, active compounds read low 0.946 | S. cerevisiae deletion strains, locus YPR119W, strain clb2, active compounds read low 0.99 | S. cerevisiae deletion strains, locus YPR141C, strain kar3, active compounds read low 0.988 | S. cerevisiae deletion strains, locus YPR163C, strain tif3, active compounds read low 0.999 | S. cerevisiae deletion strains, locus YPR167C, strain met16, active compounds read low 0.993 | S. cerevisiae deletion strains, strain wtn01, active compounds read low 0.96 | S. cerevisiae strains, strain wild type, active compounds read low 0.983
